How the values were obtained:
Test in all cases: DAPPL (digital affinity profiling via proximity ligation, sequencing); 10 mM Tris-HCl pH 7.5, 50 mM NaCl, 1 mM DTT, 4% glycerol, room temperature, 30 min; GST-TFs on glutathione beads, 16-mer random dsDNA library, 0.1% formaldehyde crosslink after washing; high values mean tight binding
[1] = target: SPIB (Homo sapiens, UniProt Q01892 1-262); settings: protein: recombinant; tags: N-terminal GST; dsDNA, one strand shown
Outline: (§1)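 Pools were built from human transcription factors expressed in yeast as GST fusions, captured on glutathione beads and DNA-barcoded, along with a tag-only sample. Incubation with 200 nmole of a 16-mer random double-stranded DNA library lasted 30 min at room temperature in Tris/NaCl/DTT/glycerol buffer, and was followed by washing, 0.1% formaldehyde crosslinking, proximity ligation, PCR amplification and Illumina NextSeq500 sequencing. Binding signal is the quotient of each hexamer's read frequency for a factor and its frequency for the tag-only sample.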

[2] = target: T1, ELK3 (Homo sapiens, UniProt P41970 1-407); settings: protein: recombinant; tags: N-terminal GST; dsDNA, one strand shown
T1 sequence: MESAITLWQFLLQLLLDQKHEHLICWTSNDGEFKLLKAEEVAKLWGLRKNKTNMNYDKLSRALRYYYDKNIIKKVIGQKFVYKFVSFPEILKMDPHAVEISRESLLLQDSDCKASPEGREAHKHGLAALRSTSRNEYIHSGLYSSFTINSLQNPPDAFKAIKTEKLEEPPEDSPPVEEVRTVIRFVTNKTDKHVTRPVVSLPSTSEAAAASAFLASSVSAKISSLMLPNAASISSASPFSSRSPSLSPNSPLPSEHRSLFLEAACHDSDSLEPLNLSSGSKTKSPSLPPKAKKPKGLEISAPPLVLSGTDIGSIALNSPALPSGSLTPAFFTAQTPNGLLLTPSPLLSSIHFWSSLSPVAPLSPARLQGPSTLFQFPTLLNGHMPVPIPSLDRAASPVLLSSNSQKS
Outline: as §1

[3] = target: HSF1 (Homo sapiens, UniProt Q00613 1-529); settings: protein: recombinant; tags: N-terminal GST; chain copies: 3; dsDNA, one strand shown
Outline: as §1

[4] = target: T2, ELK4 (Homo sapiens, UniProt P28324-2 1-405); settings: protein: recombinant; tags: N-terminal GST; dsDNA, one strand shown
T2 sequence: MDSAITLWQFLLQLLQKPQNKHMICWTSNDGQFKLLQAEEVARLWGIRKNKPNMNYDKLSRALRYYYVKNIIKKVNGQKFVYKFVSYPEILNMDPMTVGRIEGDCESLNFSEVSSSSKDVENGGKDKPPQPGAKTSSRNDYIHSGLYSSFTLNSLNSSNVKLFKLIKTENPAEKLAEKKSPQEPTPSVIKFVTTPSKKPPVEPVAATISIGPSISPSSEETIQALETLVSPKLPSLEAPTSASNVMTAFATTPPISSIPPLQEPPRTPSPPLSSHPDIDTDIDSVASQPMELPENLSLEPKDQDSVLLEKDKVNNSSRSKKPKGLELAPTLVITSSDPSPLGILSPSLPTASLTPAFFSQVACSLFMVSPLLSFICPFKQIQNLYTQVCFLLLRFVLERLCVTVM
Outline: as §1

[5] = target: T3, ETV2 (Homo sapiens, UniProt O00321 1-342); settings: protein: recombinant; tags: N-terminal GST; dsDNA, one strand shown
T3 sequence: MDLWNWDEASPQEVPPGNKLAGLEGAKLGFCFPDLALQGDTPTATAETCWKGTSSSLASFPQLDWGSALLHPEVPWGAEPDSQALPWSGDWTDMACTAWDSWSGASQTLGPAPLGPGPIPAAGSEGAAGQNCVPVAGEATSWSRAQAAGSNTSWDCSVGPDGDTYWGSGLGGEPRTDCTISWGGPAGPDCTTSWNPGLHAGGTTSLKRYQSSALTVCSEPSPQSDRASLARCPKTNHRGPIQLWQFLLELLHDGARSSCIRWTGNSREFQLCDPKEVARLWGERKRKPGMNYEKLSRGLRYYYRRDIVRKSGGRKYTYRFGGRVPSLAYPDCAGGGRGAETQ
Outline: as §1

[6] = target: T4, ETV3L (Homo sapiens, UniProt Q6ZN32 1-361); settings: protein: recombinant; tags: N-terminal GST; dsDNA, one strand shown
T4 sequence: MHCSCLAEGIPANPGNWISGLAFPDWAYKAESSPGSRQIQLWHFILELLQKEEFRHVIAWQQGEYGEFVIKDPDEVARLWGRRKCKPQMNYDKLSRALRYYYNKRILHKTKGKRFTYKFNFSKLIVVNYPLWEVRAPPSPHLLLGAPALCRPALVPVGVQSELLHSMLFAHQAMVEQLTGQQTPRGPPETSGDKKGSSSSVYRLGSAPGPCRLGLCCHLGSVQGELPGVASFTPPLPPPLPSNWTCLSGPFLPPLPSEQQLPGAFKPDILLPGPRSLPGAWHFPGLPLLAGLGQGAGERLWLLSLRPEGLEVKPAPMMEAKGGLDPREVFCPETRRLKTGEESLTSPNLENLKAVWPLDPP
Outline: as §1

[7] = target: T5, ETS2 (Homo sapiens, UniProt P15036 1-469); settings: protein: recombinant; tags: N-terminal GST; dsDNA, one strand shown
T5 sequence: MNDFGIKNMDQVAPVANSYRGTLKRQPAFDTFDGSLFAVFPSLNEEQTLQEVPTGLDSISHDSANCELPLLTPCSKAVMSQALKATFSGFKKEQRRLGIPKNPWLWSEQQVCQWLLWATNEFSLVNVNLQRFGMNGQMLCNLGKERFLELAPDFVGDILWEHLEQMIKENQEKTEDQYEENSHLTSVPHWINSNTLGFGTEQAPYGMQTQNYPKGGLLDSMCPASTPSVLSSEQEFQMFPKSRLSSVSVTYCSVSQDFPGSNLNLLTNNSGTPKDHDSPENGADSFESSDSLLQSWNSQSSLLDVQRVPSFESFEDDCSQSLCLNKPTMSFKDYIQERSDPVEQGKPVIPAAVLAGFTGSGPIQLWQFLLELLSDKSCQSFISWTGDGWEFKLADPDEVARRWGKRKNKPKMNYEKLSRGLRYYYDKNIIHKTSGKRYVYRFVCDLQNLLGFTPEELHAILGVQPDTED
Outline: as §1

[8] = target: T6, GABPA (Homo sapiens, UniProt Q06546 1-454); settings: protein: recombinant; tags: N-terminal GST; dsDNA, one strand shown
T6 sequence: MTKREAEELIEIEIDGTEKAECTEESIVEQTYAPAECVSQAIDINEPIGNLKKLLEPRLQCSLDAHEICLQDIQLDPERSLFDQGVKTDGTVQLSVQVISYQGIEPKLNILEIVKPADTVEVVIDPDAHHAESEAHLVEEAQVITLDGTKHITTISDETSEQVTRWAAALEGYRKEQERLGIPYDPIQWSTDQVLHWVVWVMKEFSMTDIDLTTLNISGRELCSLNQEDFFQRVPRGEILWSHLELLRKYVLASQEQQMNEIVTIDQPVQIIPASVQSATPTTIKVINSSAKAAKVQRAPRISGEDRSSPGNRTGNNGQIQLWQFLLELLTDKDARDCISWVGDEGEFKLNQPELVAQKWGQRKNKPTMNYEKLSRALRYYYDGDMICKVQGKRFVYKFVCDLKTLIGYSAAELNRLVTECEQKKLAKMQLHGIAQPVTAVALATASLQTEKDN
Outline: as §1

[9] = target: ELF1 (Homo sapiens, UniProt P32519 1-619); settings: protein: recombinant; tags: N-terminal GST; dsDNA, one strand shown
Outline: as §1

[10] = target: T7, FEV (Homo sapiens, UniProt Q99581 1-238); settings: protein: recombinant; tags: N-terminal GST; dsDNA, one strand shown
T7 sequence: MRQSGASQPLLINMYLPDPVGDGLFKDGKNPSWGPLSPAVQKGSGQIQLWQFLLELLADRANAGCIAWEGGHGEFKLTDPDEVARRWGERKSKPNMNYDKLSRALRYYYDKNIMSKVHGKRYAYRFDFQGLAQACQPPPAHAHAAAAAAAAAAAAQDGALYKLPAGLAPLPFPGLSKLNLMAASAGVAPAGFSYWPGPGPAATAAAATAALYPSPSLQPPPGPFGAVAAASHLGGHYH
Outline: as §1

[11] = target: T8, SPIC (Homo sapiens, UniProt Q8N5J4 1-248); settings: protein: recombinant; tags: N-terminal GST; dsDNA, one strand shown
T8 sequence: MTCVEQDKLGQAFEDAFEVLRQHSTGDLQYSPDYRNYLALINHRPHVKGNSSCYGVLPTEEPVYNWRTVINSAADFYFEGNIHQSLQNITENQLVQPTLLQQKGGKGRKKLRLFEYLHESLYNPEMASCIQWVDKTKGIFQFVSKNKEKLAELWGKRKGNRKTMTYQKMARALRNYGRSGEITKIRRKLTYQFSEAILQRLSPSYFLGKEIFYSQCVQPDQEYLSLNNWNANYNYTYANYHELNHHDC
Outline: as §1

[12] = target: CRX (Homo sapiens, UniProt O43186 1-299); settings: protein: recombinant; tags: N-terminal GST; dsDNA, one strand shown
Outline: as §1

[13] = target: ETV1 (Homo sapiens, UniProt P50549 1-477); settings: protein: recombinant; tags: N-terminal GST; dsDNA, one strand shown
Outline: as §1

[14] = target: T9, ERF (Homo sapiens, UniProt P50548 1-548); settings: protein: recombinant; tags: N-terminal GST; dsDNA, one strand shown
T9 sequence: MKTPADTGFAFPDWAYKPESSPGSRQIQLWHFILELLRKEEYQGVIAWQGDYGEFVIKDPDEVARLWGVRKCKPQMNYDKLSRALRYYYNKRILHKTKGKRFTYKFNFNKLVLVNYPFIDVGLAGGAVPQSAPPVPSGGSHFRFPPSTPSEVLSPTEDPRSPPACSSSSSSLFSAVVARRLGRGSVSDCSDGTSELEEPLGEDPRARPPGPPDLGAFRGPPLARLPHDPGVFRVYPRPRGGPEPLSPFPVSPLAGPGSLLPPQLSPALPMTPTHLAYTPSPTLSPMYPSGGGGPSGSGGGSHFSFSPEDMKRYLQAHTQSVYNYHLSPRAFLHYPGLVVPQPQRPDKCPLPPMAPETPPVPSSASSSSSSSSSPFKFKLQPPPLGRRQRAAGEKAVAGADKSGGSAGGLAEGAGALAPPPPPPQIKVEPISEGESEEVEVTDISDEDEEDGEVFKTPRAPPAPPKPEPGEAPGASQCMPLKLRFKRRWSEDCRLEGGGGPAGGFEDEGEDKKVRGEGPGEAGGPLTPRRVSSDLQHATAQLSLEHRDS
Outline: as §1

[15] = target: ETV6 (Homo sapiens, UniProt P41212 1-452); settings: protein: recombinant; tags: N-terminal GST; dsDNA, one strand shown
Outline: as §1

Sequence of HSF1 (Q00613 whole entry): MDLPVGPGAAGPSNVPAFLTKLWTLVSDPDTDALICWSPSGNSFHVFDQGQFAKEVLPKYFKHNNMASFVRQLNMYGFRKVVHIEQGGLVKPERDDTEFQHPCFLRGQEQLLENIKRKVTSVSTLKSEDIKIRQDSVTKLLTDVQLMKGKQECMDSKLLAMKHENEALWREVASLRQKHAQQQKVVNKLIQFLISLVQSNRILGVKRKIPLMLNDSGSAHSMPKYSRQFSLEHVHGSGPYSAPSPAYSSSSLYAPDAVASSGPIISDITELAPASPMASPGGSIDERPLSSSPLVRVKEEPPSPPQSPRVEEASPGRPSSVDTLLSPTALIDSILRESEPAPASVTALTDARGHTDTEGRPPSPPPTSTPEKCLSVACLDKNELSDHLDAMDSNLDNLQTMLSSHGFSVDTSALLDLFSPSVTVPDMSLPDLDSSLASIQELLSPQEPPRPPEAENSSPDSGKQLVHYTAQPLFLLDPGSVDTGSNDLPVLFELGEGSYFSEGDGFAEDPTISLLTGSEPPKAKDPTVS
Sequence of ELF1 (P32519 whole entry): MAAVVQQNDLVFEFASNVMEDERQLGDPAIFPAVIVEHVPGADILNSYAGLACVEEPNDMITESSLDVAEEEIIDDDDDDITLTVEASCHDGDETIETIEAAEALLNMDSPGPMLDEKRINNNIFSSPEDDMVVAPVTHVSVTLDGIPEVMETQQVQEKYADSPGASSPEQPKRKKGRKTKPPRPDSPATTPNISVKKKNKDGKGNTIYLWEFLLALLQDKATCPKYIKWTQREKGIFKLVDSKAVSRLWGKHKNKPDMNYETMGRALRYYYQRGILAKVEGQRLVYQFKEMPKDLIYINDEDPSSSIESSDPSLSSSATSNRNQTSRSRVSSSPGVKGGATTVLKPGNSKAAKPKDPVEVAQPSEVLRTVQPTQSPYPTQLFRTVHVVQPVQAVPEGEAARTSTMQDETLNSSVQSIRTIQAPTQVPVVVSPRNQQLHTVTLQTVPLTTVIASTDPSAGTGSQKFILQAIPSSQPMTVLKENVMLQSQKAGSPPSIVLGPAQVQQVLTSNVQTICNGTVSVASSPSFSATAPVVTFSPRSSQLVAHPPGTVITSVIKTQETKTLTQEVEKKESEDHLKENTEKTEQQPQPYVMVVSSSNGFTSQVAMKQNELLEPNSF
Sequence of ETV1 (P50549 whole entry): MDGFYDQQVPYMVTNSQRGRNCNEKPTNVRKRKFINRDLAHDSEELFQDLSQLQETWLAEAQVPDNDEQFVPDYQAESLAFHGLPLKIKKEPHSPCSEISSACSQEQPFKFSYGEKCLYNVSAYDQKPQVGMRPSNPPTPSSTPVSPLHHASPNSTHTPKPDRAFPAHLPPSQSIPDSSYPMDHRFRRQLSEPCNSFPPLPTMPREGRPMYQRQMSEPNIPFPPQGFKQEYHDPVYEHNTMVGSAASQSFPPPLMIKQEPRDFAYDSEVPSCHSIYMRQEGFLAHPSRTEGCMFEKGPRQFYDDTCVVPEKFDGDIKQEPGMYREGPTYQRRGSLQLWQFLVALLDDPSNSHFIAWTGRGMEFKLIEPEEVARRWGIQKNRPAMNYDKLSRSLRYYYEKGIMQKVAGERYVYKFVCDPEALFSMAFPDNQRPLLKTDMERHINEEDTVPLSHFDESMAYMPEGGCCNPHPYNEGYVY
Sequence of CRX (O43186 whole entry): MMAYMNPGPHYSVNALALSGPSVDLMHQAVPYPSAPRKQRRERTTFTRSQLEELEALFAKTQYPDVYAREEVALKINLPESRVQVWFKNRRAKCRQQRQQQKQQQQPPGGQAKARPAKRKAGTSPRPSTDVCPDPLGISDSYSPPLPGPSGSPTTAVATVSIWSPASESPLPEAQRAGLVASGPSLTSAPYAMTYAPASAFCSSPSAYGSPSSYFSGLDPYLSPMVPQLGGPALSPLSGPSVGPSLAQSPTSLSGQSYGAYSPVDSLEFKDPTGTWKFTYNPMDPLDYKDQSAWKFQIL
Sequence of SPIB (Q01892 whole entry, the tested form may be a part): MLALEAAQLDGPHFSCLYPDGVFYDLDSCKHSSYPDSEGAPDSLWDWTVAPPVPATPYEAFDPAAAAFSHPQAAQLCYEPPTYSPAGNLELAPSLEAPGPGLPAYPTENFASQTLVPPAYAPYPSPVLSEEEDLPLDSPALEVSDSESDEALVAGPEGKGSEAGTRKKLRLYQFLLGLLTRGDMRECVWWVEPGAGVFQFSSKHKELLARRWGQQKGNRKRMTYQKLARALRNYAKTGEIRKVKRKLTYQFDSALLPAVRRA
Sequence of ETV6 (P41212 whole entry): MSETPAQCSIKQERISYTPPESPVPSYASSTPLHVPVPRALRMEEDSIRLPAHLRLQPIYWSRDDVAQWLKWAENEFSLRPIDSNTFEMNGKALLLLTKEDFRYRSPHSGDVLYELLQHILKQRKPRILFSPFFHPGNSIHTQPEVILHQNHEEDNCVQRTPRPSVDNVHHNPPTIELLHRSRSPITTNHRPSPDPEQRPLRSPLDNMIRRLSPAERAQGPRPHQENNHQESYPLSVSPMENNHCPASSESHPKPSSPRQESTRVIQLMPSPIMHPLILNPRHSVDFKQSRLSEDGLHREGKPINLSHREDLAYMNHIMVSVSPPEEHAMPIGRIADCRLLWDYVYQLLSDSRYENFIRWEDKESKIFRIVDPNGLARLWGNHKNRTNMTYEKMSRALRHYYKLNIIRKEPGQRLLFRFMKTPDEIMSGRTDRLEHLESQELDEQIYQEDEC

Sequence: GCCTGG
- binding signal [1]: 1.04 fold enrichment (6-mer frequency, TF over GST control)
- binding signal [2]: 1.01 fold enrichment (6-mer frequency, TF over GST control)
- binding signal [3]: 1.05 fold enrichment (6-mer frequency, TF over GST control)
- binding signal [4]: 1.08 fold enrichment (6-mer frequency, TF over GST control)
- binding signal [5]: 1.19 fold enrichment (6-mer frequency, TF over GST control)
- binding signal [6]: 1 fold enrichment (6-mer frequency, TF over GST control)
- binding signal [7]: 1.02 fold enrichment (6-mer frequency, TF over GST control)

Sequence: TAGAAC
- binding signal [8]: 1.03 fold enrichment (6-mer frequency, TF over GST control)
- binding signal [9]: 1.01 fold enrichment (6-mer frequency, TF over GST control)
- binding signal [2]: 1.03 fold enrichment (6-mer frequency, TF over GST control)
- binding signal [10]: 1 fold enrichment (6-mer frequency, TF over GST control)
- binding signal [3]: 2.74 fold enrichment (6-mer frequency, TF over GST control)
- binding signal [11]: 1 fold enrichment (6-mer frequency, TF over GST control)
- binding signal [12]: 1.43 fold enrichment (6-mer frequency, TF over GST control)
- binding signal [13]: 1.07 fold enrichment (6-mer frequency, TF over GST control)
- binding signal [14]: 1.02 fold enrichment (6-mer frequency, TF over GST control)
- binding signal [15]: 1.09 fold enrichment (6-mer frequency, TF over GST control)

Reference: PMC7862700, “An all-to-all approach to the identification of sequence-specific readers for epigenetic DNA modifications on cytosine”
